The target of one experiment is Albumin (Bos taurus) (UniProt P02769). Nature of the experiment: bovine serum albumin binders on microarray, profiling panel, artefact control for SMM control protein annotation, biochemical, small-molecule microarray, Alexa647 label, 635/667 nm fluorescence (AID 1118).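 Further: score merges 667 nm emission intensity and signal-to-noise per printed compound spot.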 The conditions noted are these: BSA-A647 binding, fluorescence 635 nm, higher = more signal.
The nature of experiment [1]: small-molecule microarray binders of probe aXIP, primary screen, biochemical, NeuroSMM set, 635/667 nm fluorescence (AID 1119).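 Further: probe is the protein aXip251-270 applied at 1 µg/mL to compound-printed slides; binding of probe to printed compounds measured as 667 nm fluorescence plus signal to noise.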 The conditions noted are these: higher = more signal, called active from +8 up or from −8 down.
Experiment [2] can be described thus: small-molecule binders of probe aNOTCH3, primary screen, biochemical, small-molecule microarray, 635/667 nm fluorescence (AID 1120).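 Further: probe is a biotin-tagged antibody raised against NOTCH3 rather than NOTCH3 protein; score merges spot fluorescence near 667 nm with spot signal to noise.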 The conditions noted are these: higher = more signal.
A short description of experiment [3]: small-molecule binders of probe aNOTCH2, primary screen, biochemical, small-molecule microarray, 635/667 nm fluorescence (AID 1121).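 Further: score merges feature fluorescence read at 667 nm with its signal to noise.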 The conditions noted are these: higher = more signal.
Experiment [4] addresses Carbonic anhydrase 2 (Homo sapiens) (UniProt P00918). As to the kind of experiment: CAII small-molecule binders, profiling panel, biochemical, small-molecule microarray, Alexa647-labelled CAII (AID 1122). The conditions noted are these: CAII-A647 binding fluorescence, higher = more signal.
The nature of experiment [5]: COS7 lysate on small-molecule microarray, probe aHis, 635 nm (AID 1123).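 Further: z-score combines 667nm fluorescence intensity with signal-to-noise per printed compound spot.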 Particulars: COS7 cell lysate, fluorescence, higher = more signal.
The nature of experiment [6]: compound binding in COS7 lysate, probe aLAP1, primary screen, cell lysate, small-molecule microarray (AID 1124).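 Further: lysate comes from COS7 cells expressing LAP1 and is applied at 0.3 µg/mL; score merges spot fluorescence near 667 nm with signal-to-noise over triplicate slides.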 Particulars: probe aLAP1, fluorescence, higher = more signal.
For another experiment, the system named is Sam68 (KHDRBS1). Nature of the experiment: Sam68 small-molecule binders, primary screen, biochemical, small-molecule microarray, 635 nm fluorescence (AID 1125).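 Further: score merges 667 nm channel intensity with signal to noise over triplicate slides.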 Particulars: small-molecule microarray binding, higher = more signal.
In experiment [7] the test system is Chordin-like protein 2 (CHRDL2). Nature of the experiment: CHRDL2 small-molecule binders, primary screen, biochemical, small-molecule microarray, 635 nm fluorescence (AID 1126).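 Further: printed compound slides probed with Chrdl2 protein at 4 µg/mL for 1 h at 4 C; score merges 667 nm emission intensity with signal to noise over three replicate slides.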 The conditions noted are these: small-molecule microarray binding, fluorescence 635 nm; higher = more signal.
The target in experiment [8] is Concanavalin-A (Canavalia ensiformis) (UniProt P02866). As to the kind of experiment: ConA small-molecule binders, primary screen, artefact control for SMM control protein annotation, biochemical, small-molecule microarray, Alexa647 label, 635 nm (AID 1127).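 Further: z combines 667 nm emission intensity with signal-to-noise across three replicate slides.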 Particulars: ConA-A647 binding fluorescence, higher = more signal.
Chain of Concanavalin-A (Canavalia ensiformis) (P02866 whole entry, looked up): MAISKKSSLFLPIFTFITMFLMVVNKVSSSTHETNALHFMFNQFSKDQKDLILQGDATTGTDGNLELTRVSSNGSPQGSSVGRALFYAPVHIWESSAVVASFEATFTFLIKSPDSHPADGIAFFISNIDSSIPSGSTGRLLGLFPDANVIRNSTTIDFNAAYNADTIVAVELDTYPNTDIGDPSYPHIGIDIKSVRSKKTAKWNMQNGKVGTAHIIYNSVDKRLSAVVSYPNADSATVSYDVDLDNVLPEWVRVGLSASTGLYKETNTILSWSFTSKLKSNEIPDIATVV
Experiment [9] is described as follows: anti-His antibody binders, primary screen, artefact control for SMM control protein annotation, biochemical, small-molecule microarray, 635 nm fluorescence (AID 1128).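 Further: score merges feature fluorescence with signal-to-noise for each printed compound spot.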 Particulars: anti-His Alexa647 antibody binding, higher = more signal.
Experiment [10] concerns Human papillomavirus type 1a E7 protein (residues 1-88). As to the kind of experiment: HPV1a E7 small-molecule binders, primary screen, biochemical, small-molecule microarray, residues 1-88, 635 nm (AID 1129). The conditions noted are these: small-molecule microarray binding, fluorescence 635 nm; higher = more signal.
For experiment [11], the target named is Focal adhesion kinase 1 (Homo sapiens) (UniProt Q05397). As to the kind of experiment: small-molecule microarray binders of FAK, primary screen, biochemical, 635/667 nm fluorescence, BSA, DTT (AID 1130).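 Further: composite of spot emission at 667 nm and signal to noise over triplicate slides.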 The conditions noted are these: PTK2 binding, 635 nm fluorescence, higher = more signal.
Chain of Focal adhesion kinase 1 (Homo sapiens) (Q05397 whole entry, looked up): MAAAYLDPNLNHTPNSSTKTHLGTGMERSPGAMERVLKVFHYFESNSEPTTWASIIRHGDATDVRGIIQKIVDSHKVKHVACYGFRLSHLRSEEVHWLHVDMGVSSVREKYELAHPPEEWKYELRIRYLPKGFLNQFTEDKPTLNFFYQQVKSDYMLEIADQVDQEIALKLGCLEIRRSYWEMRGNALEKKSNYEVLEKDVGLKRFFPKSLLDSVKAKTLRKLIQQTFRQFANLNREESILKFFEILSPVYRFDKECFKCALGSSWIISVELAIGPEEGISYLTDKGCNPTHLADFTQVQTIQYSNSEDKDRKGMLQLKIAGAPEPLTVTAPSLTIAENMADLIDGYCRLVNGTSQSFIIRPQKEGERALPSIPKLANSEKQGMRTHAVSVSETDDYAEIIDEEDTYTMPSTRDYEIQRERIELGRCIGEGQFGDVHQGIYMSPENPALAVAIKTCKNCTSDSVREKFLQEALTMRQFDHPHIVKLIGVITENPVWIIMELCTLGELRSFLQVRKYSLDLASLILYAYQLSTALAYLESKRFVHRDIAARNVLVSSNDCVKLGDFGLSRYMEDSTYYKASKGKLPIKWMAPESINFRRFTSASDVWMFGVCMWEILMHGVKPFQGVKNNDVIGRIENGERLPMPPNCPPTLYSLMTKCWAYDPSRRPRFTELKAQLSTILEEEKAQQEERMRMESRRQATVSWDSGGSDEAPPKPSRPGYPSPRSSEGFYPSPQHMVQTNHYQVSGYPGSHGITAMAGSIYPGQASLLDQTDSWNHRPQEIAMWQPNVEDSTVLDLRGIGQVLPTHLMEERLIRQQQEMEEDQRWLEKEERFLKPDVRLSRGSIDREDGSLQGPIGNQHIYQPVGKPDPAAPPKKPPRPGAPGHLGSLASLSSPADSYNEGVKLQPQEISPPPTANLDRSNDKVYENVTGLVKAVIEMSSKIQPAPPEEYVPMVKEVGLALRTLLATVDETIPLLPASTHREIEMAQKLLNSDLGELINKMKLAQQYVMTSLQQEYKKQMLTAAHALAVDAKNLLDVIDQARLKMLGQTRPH
In experiment [12] the test system is Fibrinogen (Alexa647-labelled). As to the kind of experiment: fibrinogen binders on compound microarrays, profiling panel, artefact control for SMM control-protein annotation, biochemical, small-molecule microarray, 635/667 nm fluorescence (AID 1131).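 Further: z-score merges 667 nm fluorescence with per-spot signal-to-noise over triplicate slides.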 The conditions noted are these: fibrinogen-A647 binding fluorescence, higher = more signal.
In experiment [13] the target is Follistatin (Homo sapiens) (UniProt P19883). As to the kind of experiment: follistatin binders on small-molecule microarrays, primary screen, biochemical, small-molecule microarray, 635/667 nm fluorescence (AID 1132). The conditions noted are these: FST binding, 635 nm fluorescence, higher = more signal.
Chain of Follistatin (Homo sapiens) (P19883 whole entry, looked up): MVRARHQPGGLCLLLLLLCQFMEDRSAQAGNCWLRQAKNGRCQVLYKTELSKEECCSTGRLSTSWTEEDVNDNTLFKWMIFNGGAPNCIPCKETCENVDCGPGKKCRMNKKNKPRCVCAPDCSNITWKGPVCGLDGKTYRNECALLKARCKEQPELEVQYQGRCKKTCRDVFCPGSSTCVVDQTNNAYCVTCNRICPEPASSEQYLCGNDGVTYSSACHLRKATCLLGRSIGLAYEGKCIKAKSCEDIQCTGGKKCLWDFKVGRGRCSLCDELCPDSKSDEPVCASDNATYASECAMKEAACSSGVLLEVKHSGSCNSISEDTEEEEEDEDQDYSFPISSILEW
Experiment [14] concerns the target Fibroblast growth factor 2 (Homo sapiens) (UniProt P09038). Nature of the experiment: FGF2 binders on small-molecule microarrays, primary screen, biochemical, small-molecule microarray, 635/667 nm fluorescence (AID 1133). Particulars: small-molecule microarray binding, FGF2, fluorescence 635/667; higher = more signal.
Experiment [15] in a line: mitochondrial membrane potential change in A549 cells, profiling panel, cell-based, JC-1 fluorescence, basal, 24 h, 100 nL (AID 1138).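 Further: A549 lung adenocarcinoma cells under basal conditions with no added stimulus; test concentration not given here.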 The conditions noted are these: higher = more signal.
Another experiment has as its system Lefty1. As to the kind of experiment: Lefty1 binders on small-molecule microarrays, primary screen, biochemical, small-molecule microarray, 635/667 nm fluorescence (AID 1139). Particulars: small-molecule microarray binding, fluorescence 635/667; higher = more signal.
The test system of experiment [16] is wheat germ agglutinin (Triticum aestivum), Alexa647-labelled. As to the kind of experiment: wheat germ agglutinin binders on compound microarrays, profiling panel, artefact control for SMM control-protein annotation, biochemical, small-molecule microarray, 635/667 nm fluorescence (AID 1140).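 Further: score merges 667 nm feature emission with signal to noise over triplicate slides.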 Particulars: WGA-A647 binding, 635 nm fluorescence, higher = more signal.

The target of experiment [17] is Luciferin 4-monooxygenase (Photinus pyralis) (UniProt P08659). As to the kind of experiment: firefly luciferase enzyme inhibitors, primary screen, biochemical, luminescence, purified enzyme, 2006 set (AID 1141).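 Further: cell-free assay with purified firefly luciferase at 100 ng per well in PBS; test concentration not given here.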 Particulars: SteadyGlo luminescence, 30 min, higher = more signal, called active from +8 up or from −8 down.
Chain of Luciferin 4-monooxygenase (Photinus pyralis) (P08659 whole entry, looked up): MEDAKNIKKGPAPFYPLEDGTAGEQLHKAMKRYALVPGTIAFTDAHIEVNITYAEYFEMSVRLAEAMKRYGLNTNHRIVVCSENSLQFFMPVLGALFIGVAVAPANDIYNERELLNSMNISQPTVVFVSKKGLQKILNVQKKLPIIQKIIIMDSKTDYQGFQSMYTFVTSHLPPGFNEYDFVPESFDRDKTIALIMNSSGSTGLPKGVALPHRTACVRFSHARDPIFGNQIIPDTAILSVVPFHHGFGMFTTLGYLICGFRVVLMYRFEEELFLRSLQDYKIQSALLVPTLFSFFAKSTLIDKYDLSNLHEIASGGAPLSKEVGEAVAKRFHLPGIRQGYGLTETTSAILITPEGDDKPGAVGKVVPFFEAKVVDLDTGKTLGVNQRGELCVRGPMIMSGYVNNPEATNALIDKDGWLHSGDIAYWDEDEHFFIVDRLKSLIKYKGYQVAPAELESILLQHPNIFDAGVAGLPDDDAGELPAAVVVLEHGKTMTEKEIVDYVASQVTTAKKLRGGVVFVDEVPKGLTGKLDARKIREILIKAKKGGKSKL

Molecules are shown by their SMILES. Activity calls are given as the source filed them.

Chain of Fibroblast growth factor 2 (Homo sapiens) (P09038 whole entry, looked up): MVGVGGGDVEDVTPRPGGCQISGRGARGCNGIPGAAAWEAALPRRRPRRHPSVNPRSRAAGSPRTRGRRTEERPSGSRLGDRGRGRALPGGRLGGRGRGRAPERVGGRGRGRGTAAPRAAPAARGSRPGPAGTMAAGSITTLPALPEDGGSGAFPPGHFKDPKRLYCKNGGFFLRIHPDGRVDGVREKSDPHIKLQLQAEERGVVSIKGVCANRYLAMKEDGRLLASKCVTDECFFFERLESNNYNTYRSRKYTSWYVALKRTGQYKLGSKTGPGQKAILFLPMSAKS
Chain of Albumin (Bos taurus) (P02769 whole entry, looked up): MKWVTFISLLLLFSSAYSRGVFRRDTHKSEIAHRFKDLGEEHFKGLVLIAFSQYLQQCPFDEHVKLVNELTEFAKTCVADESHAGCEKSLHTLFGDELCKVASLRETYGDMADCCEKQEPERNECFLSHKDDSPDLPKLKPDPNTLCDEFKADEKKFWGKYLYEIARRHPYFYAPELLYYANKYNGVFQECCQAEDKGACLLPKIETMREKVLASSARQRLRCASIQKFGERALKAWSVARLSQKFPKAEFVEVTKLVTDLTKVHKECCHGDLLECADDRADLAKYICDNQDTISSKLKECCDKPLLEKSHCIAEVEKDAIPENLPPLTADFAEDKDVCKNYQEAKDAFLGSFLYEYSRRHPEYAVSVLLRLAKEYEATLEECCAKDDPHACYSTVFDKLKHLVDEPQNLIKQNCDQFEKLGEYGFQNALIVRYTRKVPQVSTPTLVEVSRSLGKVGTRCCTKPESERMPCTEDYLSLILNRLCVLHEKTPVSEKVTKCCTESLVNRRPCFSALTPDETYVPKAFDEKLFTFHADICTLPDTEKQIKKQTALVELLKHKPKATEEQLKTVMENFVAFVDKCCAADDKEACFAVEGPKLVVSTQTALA

Regarding `CCCCCCCCCCC(O)C1C=CC2C(=O)N(Cc3ccccc3)C(=O)C2N1n1cnnc1` (stereo not given), the composite z-score with Albumin (Bos taurus) came to 0.834; in [2], 0.435; in [3], 0.0605; in [4], 0.485; in [5] it was 1.1; in experiment [6], 0.687. The composite z-score is 1.11 in the experiment with Sam68 (KHDRBS1); -0.686 in experiment [7]; 1.04 in experiment [8]; -0.244 in [9]; 0.812 in experiment [10]; 0.656 in experiment [11]. Also, the composite z-score in experiment [12] was 0.532; in experiment [13] it was -0.238; in experiment [14], -0.982; in the experiment on Lefty1, 0.486; in experiment [16], 0.493. Further, the composite Z-score in [1] was 0.797 (inactive). Also, the z-score in experiment [15] is -1.27; in [17] it was 0.892 (inactive).
In the case of `O=C1O[C@@H](c2ccccc2)[C@@H](c2ccccc2)N2[C@@H](c3ccc(O)cc3)[C@]3(C(=O)Nc4ccc(C#CC5=CCCCC5)cc43)[C@@H](C(=O)O)[C@H]12`, the composite z-score came out at 0.885 in the experiment with Albumin (Bos taurus); 0.139 in experiment [2]; 0.0685 in experiment [3]; 0.715 in [4]; 1.86 in experiment [5]; 0.788 in [6]. Moreover, the composite z-score in the experiment on Sam68 (KHDRBS1) is 1.32; in experiment [7], -0.194; in experiment [8], 0.9; in experiment [9], 3.13; in experiment [10] it was 1.11; in [11], 0.676. In addition, the composite z-score in experiment [12] came out at 0.734; in experiment [13] it was 0.473; in experiment [14], 0.146; in the experiment with Lefty1 it was 0.195; in experiment [16], 1.35. In addition, the composite Z-score in experiment [1] was 0.341 (inactive). In addition, the figures for the z-score in experiment [15] and in [17] were -0.29 and -3.5 (inactive), respectively.
`COc1ccc(CCNC(=O)[C@@H]2c3ccccc3C(=O)N(Cc3ccc(OC(F)(F)F)cc3)[C@H]2c2ccc(CO)cc2)cc1`: the composite z-score in the experiment with Albumin (Bos taurus) was 0.59; in [2] it was -0.0077; in experiment [3] it was -0.0029; in experiment [4], 0.497; in experiment [5], 1.53; in experiment [6], 0.983. Also, the composite z-score in the experiment on Sam68 (KHDRBS1) is 1.07; in experiment [7], 0.0372; in experiment [8], 0.485; in [9], 1.66; in [10] it was 0.901; in experiment [11], 0.658. The composite z-score in experiment [12] was found to be 0.0913; in [13], 1.18; in experiment [14], 0.494; in the experiment with Lefty1, 0.147; in experiment [16], 0.213. Also, the composite Z-score in experiment [1] was -0.313 (inactive). Besides, the z-score in experiment [15] is 1.48; in experiment [17], -0.243 (inactive).
As to `CN1C(=O)C2C(C1=O)C1C=C(CCCO)C2C(c2cccs2)N1C` (stereo not given), the composite z-score with Albumin (Bos taurus) is 0.565; in experiment [2], -0.154; in [3], -0.231; in experiment [4], 0.779; in [5], 0.138; in [6] it was 1.62. The composite z-score in the experiment on Sam68 (KHDRBS1) is -0.27; in experiment [7] it was -0.0999; in experiment [8], -0.774; in experiment [9] it was 0.121; in [10] it was -0.612; in experiment [11], -0.0834. Also, the composite z-score in experiment [12] was -0.234; in experiment [13] it was 0.143; in experiment [14], 0.0096; with Lefty1 it was -0.76; in [16], -0.1. The composite Z-score in experiment [1] was 0.654 (inactive). The z-score in experiment [15] is 1.15; in experiment [17] it was -0.39 (inactive).
Consider `CCN(CC)c1ccc(N2CC=CC34O[C@@H]5C=CCCOC(=O)C5[C@H]3C(=O)N(CCCCCO)[C@@H]4C2=O)cc1` (stereo not given in full), for which the composite z-score was -0.515 with Albumin (Bos taurus); 0.0522 in [2]; 0.396 in experiment [3]; 0.285 in experiment [4]; 0.395 in experiment [5]; 0.483 in experiment [6]. Further, the composite z-score in the experiment on Sam68 (KHDRBS1) is 0.13; in experiment [7] it was -0.218; in experiment [8], -0.459; in [9], 0.0436; in [10] it was -0.513; in experiment [11], -0.172. Also, the composite z-score was -0.471 in experiment [12]; -0.0495 in experiment [13]; -0.304 in experiment [14]; -0.0412 in the experiment with Lefty1; 0.169 in experiment [16]. Moreover, in experiment [1], the composite Z-score is 1.07 (inactive). Also, the z-score in experiment [15] was 2.56; in experiment [17], -1.29 (inactive).

(Values after PubChem BioAssay.)
